Assay outcomes as filed in PubChem BioAssay.
Sampled rows, rich in hits. Any-hit rate of the full collection: about 7.9%.
KB-V1 cytotox: kills drug-selected multidrug resistant KB-V1 cells | KB-V1 MDR cells viability, CellTiter-Glo, 72 h | Potency, µM (top dose mostly 46.1 µM), usual class: cytotoxic | hit rate 3.4% among 400,000 | AID 1347076; also: % is scaled to controls: 0 for no effect and ±100 for the full control effect; nearly all actives have a fitted effect of over 60% in size
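KB-V1 cells (P-gp-expressing MDR subline of KB-3-1) in phenol-red-free DMEM with 10% FBS were exposed to library compounds over a concentration series for 72 h at 37 degrees C. Viability read by CellTiter-Glo luminescence; concentration-effect curves fitted after normalization.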
KB-3-1 tox: KB-3-1 parental cell cytotoxicity | KB-3-1 viability, CellTiter-Glo ATP luminescence, 72 h | Potency, µM (top dose mostly 46.1 µM), actives largely listed as cytotoxic | hit rate 1.4% among 400,000 | AID 1347075; also: % is scaled to controls: 0 for no effect and ±100 for the full control effect; nearly all actives have a fitted effect of over 60% in size
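Cytotoxicity in the drug-sensitive parental line KB-3-1 was scored as loss of CellTiter-Glo luminescence following 72 h incubation with compound. Values come from curve fitting of normalized concentration-response data.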
SW480 rerep: inducers of DNA re-replication in SW480 colon cancer cells; Potency, µM (top dose mostly 46.1 µM), for inactives: at the highest dose re-replication activation, usual class: activators; SW480 DNA re-replication, Hoechst DNA content imaging, 48 h; hit rate 1.8% among 340,000; AID 624297; also: % of control where 0% means no effect; nearly all actives have a fitted effect of over 55% in size
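250 cells/well; 23 nL cpd via pin tool; 48 hr, 37 C, 5% CO2; Hoechst 40 min; imager read of total nuclear intensity, ex 405/em 500-530 nm.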
HT1080-NT tox: kills 2HG-producing HT-1080-NT fibrosarcoma cells; HT-1080-NT fibrosarcoma viability, CellTiter-Glo ATP luminescence, 48 h; Potency, µM (series often up to 46.1 µM), without a hit: top-dose activity, negative = less viability, actives largely listed as cytotoxic; hit rate 1.6% among 360,000; AID 686970;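 also: NT is the 2HG producing partner of a matched IDH1 knockdown line; 0% = DMSO-treated cells and -100% = media-only wells without cells; nearly all actives have a fitted effect of over 55% in size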
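Read-out is CellTiter-Glo luminescence after 10 minutes at room temperature, following 48 hours' compound treatment of HT-1080-NT cells (750 cells/well, RPMI, 5% FBS, 37 degrees C).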
HT1080 IDH1KD tx: HT-1080 IDH1 knockdown cell toxicity (counter line); HT-1080 IDH1 knockdown viability, ATP luminescence, 48 h; Potency, µM (series often up to 46.1 µM), without a hit: at the highest dose activity, negative = toxicity, hits mostly cytotoxic; hit rate 2% among 360,000;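 also: 0% = DMSO wells and -100% = cell-free medium wells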
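IDH1KD HT-1080 cells, 750/well, RPMI + 5% FBS; compound pinned after 2 h settling; 48 h, 37 °C; CellTiter-Glo luminescence; % activity normalised to DMSO and no-cell wells; curves fitted, classed by r2 and efficacy.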
MCF10A rerep: inducers of DNA re-replication in MCF 10A breast cells; AID 624296; MCF 10A DNA re-replication, Hoechst nuclear intensity, 48 h; Potency, µM (highest dose often 46.1 µM), without a hit: top-dose activity, positive = re-replication, actives largely listed as activators; hit rate 2.9% among 350,000; also: % of control where 0% means no effect; nearly all actives have a fitted effect of over 50% in size
* = called active by the depositor; i = inactive; ? = inconclusive; . = not tested or not shown. Calls follow the shape of the dose curve; as a rule, active = well fitted curve in the direction sought with a large enough effect; inconclusive = small, poorly fitted or top-dose-only effect, or another doubt; inactive = no such curve, though single readings can be large; an effect the other way counts as inactive or inconclusive. Potency is read from the fitted curve at half-maximal effect.

SMILES | KB-V1 cytotox | KB-3-1 tox | SW480 rerep | HT1080-NT tox | HT1080 IDH1KD tx | MCF10A rerep
Cc1cccc(NC(=O)Cn2cnc3c(oc4ccccc43)c2=O)c1C | i | i | -4% | 0% | -7% | 2%
Cc1ccc(-c2c[n+](Cc3ccc(Cl)cc3)c3n2CCC3)cc1 | i | ? | 5% | ? | ? | 2%
CCN(Cc1ccccc1)S(=O)(=O)CCNC(=O)c1ccccc1 | 21µM* | i | -6% | 5% | 4% | -5%
COc1ccc([C@H]2C[C@H](O)[C@@H](n3cc(C4CC4)nn3)CN2CC2CCCCC2)cc1 | ? | i | . | 5% | -3% | .
CCCNC(=O)N(C)C[C@H]1Oc2cc(Br)ccc2S(=O)(=O)N([C@@H](C)CO)C[C@@H]1C | i | i | . | 7% | 1% | .
Nc1nonc1-c1nc2ccccc2n1Cc1cccc(Cl)c1 | i | i | . | . | . | .
Cn1c2c(c(=O)n(C)c1=O)C(C(F)(F)F)(C(F)(F)F)N=C(C1CCCCC1)N2 | ? | i | -2% | -27% | -20% | ?
CCOc1ccc(Nc2nc(Cc3nnc(SCC(=O)c4ccc(C)c(C)c4)o3)cs2)cc1 | 13µM* | i | ? | ? | ? | 13%
O=C(NCCc1ccccc1F)C1CC(=O)N(c2cccc(C(F)(F)F)c2)C1 (stereo not given) | 13µM* | i | -1% | 2% | 8% | 5%
CC(C)(C)S(=O)(=O)/C(C#N)=C/Nc1ccccn1 | i | i | -7% | 3% | -10% | -1%
Cc1cc(N2CCN(C(c3ccccc3)c3ccccc3)CC2)n2ncnc2n1 | ? | i | -10% | 1% | -1% | ?
Cc1nn(CC(=O)NCc2cccc(Br)c2)c(=O)c2c1sc1ccccc12 | i | i | . | . | . | .
COc1ccccc1CNC(=O)COC(=O)C1CCN(c2ccc(C(F)(F)F)cn2)CC1 | i | i | 4.6µM* | 5% | 0% | 8%
CC(=O)Nc1ccc(/C=C2\CCc3ccccc3C2=O)cc1 | ? | i | -2% | 23µM* | ? | -13%
O=C(CCN1C(=O)c2cccc3cccc(c23)C1=O)NC1CCS(=O)(=O)C1 (stereo not given) | i | i | -18% | 20% | 14% | -2%
CCOc1ccc(C2C=C(c3ccc(C)cc3)Nc3nnnn32)cc1 (stereo not given) | ? | ? | 14% | ? | 13µM* | ?
COc1ccc(/C=C2\N=C(C(C)(C)C)OC2=O)c(OC)c1 | i | i | -1% | -1% | 0% | 23µM*
COC(=O)[C@]12CCCCC=C1N(Cc1ccc(Cl)cc1Cl)C(=O)[C@H](CC(=O)NCc1ccc(OC)c(OC)c1)C2 | ? | ? | . | ? | 13µM* | .
CCCn1nc(C(=O)NC2CCCc3ccccc32)c2ccccc2c1=O (stereo not given) | 23µM* | i | 11% | -20% | -26% | 4%
COc1ccccc1CNC(=O)C1(c2cccs2)CCOCC1 | i | i | . | . | . | .
Cc1ccc(O)c(C(=O)c2cnc3c(c2)CN(CCC(C)C)C(=O)N3)c1 | i | i | 15% | ? | ? | 19%
CN(CC1CCCN(CCc2ccc(Cl)cc2)C1)C(=O)CC(F)(F)F (stereo not given) | i | i | 5.8µM* | -1% | -3% | 17%
CCn1nc(C)cc1C(=O)Sc1cccc(Br)c1 | i | i | -14% | 13µM* | 21µM* | ?
